# Sampled rows, rich in hits. Any-hit rate of the full collection: about 8.9%.
# D3 antag = D3 dopamine receptor (human) antagonism; AID 652054; max response, negative = inhibition, %; D3R cells, DiscoveRx beta-arrestin luminescence, antagonist mode; stronger effect = lower value; P35462; 360,000 compounds, 2.5% hits; in the data active means max response below about -50%; inconclusive means no clear call, values can overlap the other calls; further: on the % scale 0 is the no-effect control and ±100 the full control effect
# Target sequence (P35462 whole entry, looked up): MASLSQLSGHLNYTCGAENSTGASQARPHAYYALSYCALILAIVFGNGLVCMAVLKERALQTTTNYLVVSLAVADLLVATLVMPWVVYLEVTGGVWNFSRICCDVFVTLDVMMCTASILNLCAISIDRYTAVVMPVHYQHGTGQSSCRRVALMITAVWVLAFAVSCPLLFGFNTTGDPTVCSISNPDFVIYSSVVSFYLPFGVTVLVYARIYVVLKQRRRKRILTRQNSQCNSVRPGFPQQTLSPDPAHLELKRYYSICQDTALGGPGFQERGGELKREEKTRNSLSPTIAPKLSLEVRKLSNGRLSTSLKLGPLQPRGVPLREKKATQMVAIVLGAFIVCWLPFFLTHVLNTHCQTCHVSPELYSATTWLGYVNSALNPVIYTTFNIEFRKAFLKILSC
#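 Cells plated overnight at 1500 cells/well, then exposed to library compounds with dopamine controls for 90 minutes at 37 degrees C. DiscoveRx reagent added for 30–60 minutes at room temperature; luminescence read, quantitative HTS format.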
# KB-V1 MDR tox = KB-V1 MDR subline cytotoxicity; KB-V1 MDR cells viability, CellTiter-Glo, 72 h; Potency, µM (series often up to 46.1 µM), hits mostly cytotoxic; 400,000 compounds, 3.4% hits; AID 1347076; further: potency means the concentration at half of the fitted maximal effect; on the % scale 0 is the no-effect control and ±100 the full control effect; nearly all actives have a fitted effect of over 60% in size
#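 KB-V1, DMEM (no phenol red) + 10% FBS; cpd pin-transferred, titration series; 72 h, 37 degrees C; CellTiter-Glo, luminescence. Data normalized, curve-fit.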
# SW480 rereplic = DNA re-replication induction in SW480 cells; SW480 DNA re-replication, Hoechst DNA content imaging, 48 h; AID 624297; Potency, µM (series often up to 46.1 µM), inactives show top-dose re-replication activation, usual class: activators; 340,000 compounds, 1.8% hits; further: potency means the concentration at half of the fitted maximal effect; % of control where 0% means no effect; nearly all actives have a fitted effect of over 55% in size
#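 Per well, 250 cells were exposed to pinned compound for 48 hr. Nuclear DNA was visualised with Hoechst (40 min, 37 C) and total object intensity recorded by fluorescence scanning.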
# KB-3-1 cytotox = kills parental KB-3-1 adenocarcinoma cells; KB-3-1 viability, CellTiter-Glo ATP luminescence, 72 h; Potency, µM (series often up to 46.1 µM), most hits filed as cytotoxic; 400,000 compounds, 1.4% hits; AID 1347075; further: potency means the concentration at half of the fitted maximal effect; on the % scale 0 is the no-effect control and ±100 the full control effect; nearly all actives have a fitted effect of over 60% in size
#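 Cells are dispensed, compounds pinned in, plates held at 37 °C for 72 h, then CellTiter-Glo is added and luminescence read after 10 minutes. Cell line: parental KB-3-1 in phenol-red-free DMEM, 10% FBS.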
# MCF10A rereplic = induces DNA re-replication in MCF 10a normal breast cells; MCF 10A DNA re-replication, Hoechst nuclear intensity, 48 h; Potency, µM (top dose mostly 46.1 µM), without a hit: at the top dose activity, positive = re-replication, usual class: activators; 350,000 compounds, 2.9% hits; further: potency means the concentration at half of the fitted maximal effect; % of control where 0% means no effect; nearly all actives have a fitted effect of over 50% in size
# D3 ag = D3 dopamine receptor (human) agonism | AID 652048 | P35462 | D3R DiscoveRx beta-arrestin cells, luminescence, 90 min | 410,000 compounds, 0.58% hits | max activation, %; in the data active means max activation above about 30%; further: 0% is about no effect
#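 Agonist mode: compounds and dopamine controls were applied to plated cells for 90 min at 37 degrees C after an overnight attachment at 1500 cells/well. Luminescent read-out followed 30 - 60 minutes at room temperature with DiscoveRx detection reagent.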
# Active calls of the source: *; i = inactive; ? = inconclusive; · = not tested or not shown; ! = repeats disagree; [ ] = remark or other dose. Unless noted, the call rests on the fitted dose curve; in most records, active means well fitted curve in the direction sought with a large enough effect; inconclusive means small, poorly fitted or top-dose-only effect, or another doubt; inactive means no such curve, though single readings can be large; an effect the other way counts as inactive or inconclusive.
SMILES,D3 antag,KB-V1 MDR tox,SW480 rereplic,KB-3-1 cytotox,MCF10A rereplic,D3 ag
C[C@@H]1C(c2cccc(Cl)c2)=NN(c2ccccc2)[C@H]1C(=O)N1CCOC1=O,0.0,i,18.4µM*,i,?,9.1
COc1ccc(C(=O)c2oc3ccccc3c2NC(=O)COc2cccc(C)c2C)cc1,·,i,·,i,·,5.7
CCN(CC)c1ccc(C(=O)NCc2nc3cccnc3n2Cc2ccc(C)cc2)cc1,·,·,·,·,·,1.4
Clc1ccc(OCCCN2CCCCC2)c(Br)c1,-68.3*,i,22.3%,i,?,-10.1
Cc1ccc(NC(=O)c2cc(S(=O)(=O)N3CCOCC3)cs2)cc1,-7.4,i,2.8%,i,0.2%,-4.2
CCOC(=O)C1Nc2ccccc2C2C(O)C(O)CC12 (stereo not drawn),-52.0*,i,?,i,19.2%,-34.3
Cc1ccc(NC(=O)CSC2=C(C#N)C(c3ccco3)CC(=O)N2)cc1 (stereo not drawn),19.0,?,3.3%,?,13.5%,1.4
CC(C)c1ccc2c(c1)C(N1CCN(C)CC1)Cc1cccnc1S2 (stereo not drawn),-104.3*,?,?,?,?,-14.6
O=C(Nc1nc2ccccc2s1)c1cc(-c2ccco2)nc2ccccc12,2.1,?,?,?,?,-2.2
Cc1ccc(C)c(C(=O)OCC(=O)Nc2cccc(S(=O)(=O)N3CCCCC3)c2)c1,-18.7,?,?,14.6µM*,8.0%,-12.8
Cc1c(C)n(C)c2ccc(C(=O)NCCCN3CCN(c4ccccc4F)CC3)cc12,-82.4*,i,?,i,4.3%,-3.0
Cc1nc2scc(C)n2c(=O)c1S(=O)(=O)NCCc1ccccc1,11.6,i,6.5%,i,6.0%,3.1
NS(=O)(=O)c1ccc(NC(=S)NC(=O)c2ccc(Br)o2)cc1,-18.6,i,-2.2%,i,0.5%,-9.5
COc1cc(NC(=O)c2cc(-c3ccccc3O)no2)cc(OC)c1OC,·,?,·,?,·,-4.8
COc1cc(OC)c(/C=C/c2ccncn2)c(OC)c1,·,i,·,?,·,·
COC(=O)C1=C(c2ccccc2)c2ccccc2S(=O)(=O)N1CC(=O)Nc1cccc(C(C)=O)c1,·,i,·,i,·,-5.7
O=C(C[n+]1ccncc1)c1cccc2ccccc12,·,?,·,i,·,·
CN(C)CCN1CCN(C2CN(Cc3cn(Cc4ccc(Cl)cc4)nn3)S(=O)(=O)C2)CC1 (stereo not drawn),-50.6*,i,·,i,·,-1.4
Cc1ccc(CNC(=O)c2cc(NS(=O)(=O)c3ccc(C)cc3)ccn2)cc1,·,i,·,i,·,6.5
COC(=O)c1nn(Cc2ccccc2)c(=O)c2ccccc12,-7.5,16.4µM*,-1.7%,i,11.9%,3.6
CCN(CC)C(=O)Cn1cc(S(=O)(=O)CC(=O)Nc2cc(C)on2)c2ccccc21,-50.7*,i,3.2%,i,0.1%,-5.9
Cc1cc(C(=O)CCl)c(C)n1CCc1ccc(F)cc1,-17.1,?,7.6%,?,?,-0.4
c1ccc(-n2cnc3cc(NCc4ccco4)ccc32)cc1,-6.8,?,?,23.1µM*,?,7.2
CC(O)(c1ccc(F)c(F)c1)c1nc(-c2ccc(S(C)(=O)=O)cc2)cs1 (stereo not drawn),3.5,20.6µM*,·,?,·,5.7
Cc1cc(C(=O)O)c2c(=O)n(C)c(=O)n(C)c2n1,·,?,·,i,·,3.1
SMILES,D3 antag,KB-V1 MDR tox,SW480 rereplic,KB-3-1 cytotox,MCF10A rereplic,D3 ag
O=c1c2cc(NC(=S)NC3CCCC3)ccc2nc2n1CCCCC2,-24.6,20.6µM*,-7.2%,i,13.3%,0.6
CC(C)c1ccccc1OCCCCCNCCO,-52.4*,i,1.1%,i,?,-20.9
O=c1[nH]nc(Sc2ccccc2)c(=S)[nH]1,16.9,i,·,i,·,6.6
O=C(CCc1nc2ccccc2s1)N1CCN(c2ccccc2)CC1,26.5,i,-1.3%,i,9.7%,3.2
COc1cc(/C=N/Nc2ccccc2[N+](=O)[O-])cc(OC)c1O,-3.4,i,-3.8%,i,-0.9%,2.6
N#Cc1c(Nc2ccccc2Cl)s[nH]c1=O,-64.7*,?,?,i,?,-3.4
COc1ccc(Nc2nc(N3CCCC3)c3ccccc3n2)cc1,0.0,?,-1.5%,?,?,-8.0
CC(C)C(NC(=O)c1c(F)cccc1F)C(=O)OCN1C(=O)c2ccccc2C1=O (stereo not drawn),8.0,i,0.1%,i,0.0%,3.5
Cc1c(CCC(=O)NCCCn2ccnc2)c(=O)oc2c(C)c3occ(C(C)(C)C)c3cc12,-4.7,i,20.6µM*,i,?,4.0
Cc1ccc(NC(=O)c2cc(C)nc3c2c(C)nn3-c2cccc(Cl)c2C)c(C)c1,·,i,·,i,·,1.6
S=C1Cc2ccccc2N1,?,?,?,5.8µM*,?,-15.5
COc1cccc(CN2C(=O)C3(SCC(=O)N3c3ccc(F)cc3)c3ccccc32)c1 (stereo not drawn),·,?,·,i,·,-7.7
CN1CCc2c(sc(/N=C/c3c[nH]c4ccccc34)c2C#N)C1,?,i,-11.8%,i,?,-8.2
Cc1ccc(C)c(OCCSc2nc3ccccc3n2CC(=O)N2CCOCC2)c1,·,i,·,i,·,3.4
NNC(=O)CN1C(c2cccc(Cl)c2)=Nc2ccc(Br)cc2C1c1ccccc1 (stereo not drawn),?,i,-0.7%,i,?,-10.3
COc1ccc(Cl)cc1NC(=O)CSc1nccn1-c1ccc(Cl)cc1,·,·,·,·,·,-11.8
COc1cccc2c1OC[C@@H](CO)[C@H]2N(C)C(=O)Nc1ccc(Cl)cc1Cl,10.3,3.26µM*,-3.9%,23.1µM*,4.2%,1.7
CCOC(=O)/C=c1\s/c(=C\c2ccc(C(F)(F)F)cc2)c(=O)n1CC(=O)NCc1ccco1,4.8,i,2.31µM*,i,23.1µM*,2.9
c1ccc(Nc2nc(N3CCOCC3)nc(N3CCOCC3)n2)cc1,?,?,18.5%,16.4µM*,?,-3.7
COc1ccc(CCNc2ncnc3cc(OC)c(OC)cc23)cc1OC,55.9,20.6µM*,?,i,10.0%,29.9
c1ccc(-c2ccccc2OCCOCCN2CCCCC2)cc1,?,?,-0.7%,i,?,-27.7

# From PubChem BioAssay
